Screen size: about 5,500 compounds; about 2,000 (36%) were called active. Roughly 18% stayed inconclusive and do not appear here. Cut-off read from the data, not from the text of the source: active = normalized growth mostly below about 0.91 (no sharp cut-off); inconclusive = no clear call, values can overlap the other calls; inactive = mostly above about 0.92. This is one part of the list.
Assay: chemical genetic growth profiling, strain panel (AID 1159580);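 note: tested at 20 µM; growth read once vehicle control cultures reached saturation at 30 °C; 1 = growth at the plate median or of vehicle wells; lower values mean less growth of the strain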
Settings: S. cerevisiae deletion strains, growth OD

Measured: normalized growth

C=C1C2CCC3(C)C(c4ccoc4)OC(=O)CC13OC1CC(OC(C)=O)C(C)(C)C(CC(=O)OC)C12C (stereo unspecified)
inactive: locus YAL021C, strain ccr4, hits give low values 1.02 | locus YAL026C, strain drs2, hits give low values 1.01 | locus YAL030W, strain snc1, hits give low values 1 | locus YBL061C, strain skt5, hits give low values 0.993 | locus YBR009C, strain hhf1, hits give low values 1 | locus YBR021W, strain FUR4, hits give low values 1 | locus YBR023C, strain chs3, hits give low values 1 | locus YBR171W, strain sec66, hits give low values 1.01 | locus YBR229C, strain ROT2, hits give low values 1 | locus YBR231C, strain swc5, hits give low values 1.02 | locus YBR279W, strain paf1, hits give low values 1.01 | locus YCL011C, strain gbp2, hits give low values 1 | locus YCL016C, strain dcc1, hits give low values 1 | locus YCL029C, strain bik1, hits give low values 0.995 | locus YCL061C, strain MRC1, hits give low values 1.01 | locus YCL069W, strain vba3, hits give low values 1 | locus YCR088W, strain abp1, hits give low values 1.01 | locus YDL005C, strain med2, hits give low values 0.985 | locus YDL035C, strain GPR1, hits give low values 0.993 | locus YDL040C, strain nat1, hits give low values 1.01 | locus YDL074C, strain BRE1, hits give low values 1.02 | locus YDL101C, strain DUN1, hits give low values 1 | locus YDL185W, strain tfp1, hits give low values 0.999 | locus YDL192W, strain arf1, hits give low values 0.985 | locus YDR001C, strain nth1, hits give low values 1.01 | locus YDR069C, strain doa4, hits give low values 1.01 | locus YDR101C, strain arx1, hits give low values 1.05 | locus YDR137W, strain rgp1, hits give low values 0.899 | locus YDR159W, strain sac3, hits give low values 1.03 | locus YDR162C, strain NBP2, hits give low values 0.991 | locus YDR195W, strain ref2 1 | locus YDR297W, strain sur2, hits give low values 1.02 | locus YDR318W, strain mcm21, hits give low values 0.992 | locus YDR334W, strain swr1, hits give low values 1.03 | locus YDR335W, strain msn5, hits give low values 1 | locus YDR388W, hits give low values 1 | locus YDR392W, strain spt3, hits give low values 1.01 | locus YDR502C, strain sam2, hits give low values 0.994 | locus YEL003W, strain gim4, hits give low values 1.01 | locus YEL037C, strain rad23, hits give low values 1.02 | locus YEL061C, strain CIN8 (second series), hits give low values 1.01 | locus YEL061C, strain CIN8, hits give low values 1 | locus YER015W, strain faa2, hits give low values 1.01 | locus YER016W, strain bim1, hits give low values 1.01 | locus YER110C, hits give low values 0.99 | locus YER111C, strain swi4, hits give low values 0.988 | locus YER155C, strain BEM2 (second series), hits give low values 1.02 | locus YER155C, strain BEM2, hits give low values 1.01 | locus YER167W, strain BCK2, hits give low values 1.01 | locus YFR010W, strain ubp6, hits give low values 1.01 | locus YGL078C, strain dbp3, hits give low values 1.01 | locus YGL086W, strain mad1, hits give low values 0.998 | locus YGL167C, strain pmr1, hits give low values 1.01 | locus YGL173C, strain kem1, hits give low values 0.998 | locus YGL227W, strain vid30, hits give low values 1 | locus YGL240W, strain doc1, hits give low values 0.991 | locus YGL248W, strain PDE1, hits give low values 0.993 | locus YGL253W, strain hxk2, hits give low values 0.981 | locus YGR135W, strain pre9, hits give low values 0.983 | locus YGR252W, strain gcn5, hits give low values 0.923 | locus YHR013C, strain ard1, hits give low values 1.01 | locus YHR027C, strain rpn1, hits give low values 1.02 | locus YHR030C, strain SLT2, hits give low values 1.01 | locus YHR079C, strain IRE1 (second series), hits give low values 1 | locus YHR094C, strain hxt1, hits give low values 0.999 | locus YHR129C, strain ARP1, hits give low values 1.01 | locus YHR142W, strain chs7, hits give low values 0.99 | locus YHR200W, strain rpn10, hits give low values 1 | locus YIL066C, strain RNR3, hits give low values 1.01 | locus YIL073C, strain SPO22, hits give low values 0.973 | locus YIL125W, strain kgd1, hits give low values 0.998 | locus YIR030C, strain dcg1, hits give low values 0.998 | locus YJL092W, strain hpr5, hits give low values 1.02 | locus YJL095W, strain BCK1 (second series), hits give low values 1.02 | locus YJL095W, strain BCK1, hits give low values 1.01 | locus YJL115W, strain asf1, hits give low values 1.01 | locus YJL129C, strain trk1, hits give low values 0.969 | locus YJL134W, strain LCB3, hits give low values 1.01 | locus YJL154C, strain vps35, hits give low values 1.03 | locus YJL164C, strain tpk1, hits give low values 0.997 | locus YJL166W, strain qcr8, hits give low values 1.02

— PubChem BioAssay AID1159580 (chemical genetic matrix, 2015)
